Assays:
Assay in all cases: PBM binding z-score (relative to random genomic background probes); higher = stronger binding; sequences stand for … in GC…GCGATTGACAGCGTAGAATGAAGG
[1] = tested on: RARb homodimer (NR concentration 270 nM)
Method in brief: (§1)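 Ligand-free nuclear receptor dimers were applied to custom Agilent 4×180K protein-binding microarrays whose double-stranded probes carried direct-repeat seeds, single-nucleotide variants, half-site ablations and random human genomic background sequences in 34-nt variable regions. Incubation lasted 1 h. Binding z-scores were computed against the random background probes from regression-normalized fluorescence.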

[2] = tested on: RARg:RXRa (NR concentration 270 nM, RXRa partner concentration 90 nM)
Method in brief: as §1

[3] = tested on: RARg homodimer (NR concentration 270 nM)
Method in brief: as §1

[4] = tested on: RXRa DBDmut IVT, anti-RXR (DBD mutation: RXRa K156A/R161A, NR concentration 90 nM)
Method in brief: as §1

[5] = tested on: RXRa homodimer (NR concentration 180 nM)
Method in brief: as §1

[6] = tested on: THRa:RXRa (NR concentration 90 nM, RXRa partner concentration 90 nM)
Method in brief: as §1

[7] = tested on: THRa homodimer (NR concentration 90 nM)
Method in brief: as §1

[8] = tested on: VDR homodimer (NR concentration 270 nM)
Method in brief: as §1

Sequence | PBM binding z-score [1] | PBM binding z-score [2] | PBM binding z-score [3] | PBM binding z-score [4] | PBM binding z-score [5] | PBM binding z-score [6] | PBM binding z-score [7] | PBM binding z-score [8]
TCGAGTAGGTTAGTAGGGGCATTCAGCCAACATA | 0.576 | 0.0411 | -0.0163 | 0.422 | 0.366 | 0.542 | 0.108 | 0.677
TCTAGCAGGCCAGTGGGTCACTCAAGAGGTACGG | 1.64 | 1.37 | 1.24 | -0.186 | 1.18 | 0.549 | -0.701 | -0.424
CCTCGGAGGACAACAGGAGGTCTGAGCTGCCAGA | 0.507 | 0.123 | 0.881 | -0.213 | -0.493 | 0.56 | -0.246 | -0.289
GCAGACAGGTGAAACGCATGTAACTCAGGGTGGC | -0.102 | 0.258 | 0.151 | -0.443 | 0.749 | 0.0674 | -0.704 | -0.736
CCTGCCAGGTCATGGTCAGCTAATCTACAGTATG | 3.28 | 4.12 | 4.46 | 1.81 | 3.17 | 3.64 | 2.48 | 0.972
GTACCAAGGGGAATAGGTCGTTGATGAGTAGGCG | 0.74 | 0.528 | 0.371 | -0.365 | 0.651 | 0.124 | -0.309 | 0.49
CATTACGGGTCAAGGTTATAGCACGGGTGGTACG | 3.78 | 5.08 | 5.37 | 1.61 | 6.03 | 3.51 | 1.29 | 2.04

From the supplement of paper PMC6555819
